Test results from the supplement of paper PMC8728848.
This is one part of a sample in which the strongest signals are shown more often than they occur.

B1: SCA (Schizophyllum commune) (protein)
chain: MGIDQGVYLITNAGSGTAATLKDGYVKGWERIKGKEQLNQLWFVKSVKTSASDPGYAAFNLATNKVLDLEKGLADRGTPILGWDYHEGDNQHWVIKKQADGKYYKIQSVKTQTFVDLNNGGKDNGTKIQGWVGSWDETNSHQRWVFNQFSATGSRIKSILDTHPKIHGKVIVEWPDRIYFTPDQYIFEAIWAKTGLADIKPRDPLFQSEAYEKVFKGWVVSRAQEIIKVDGFDILVGSLSLVEKSTQKIKVLDVSVRTSDDKSPDLSQIVFFDPESGRTLVDIPEGYEVNSVII
B2: CD83 (Homo sapiens) (protein)
chain: MSRGLQLLLLSCAYSLAPATPEVKVACSEDVDLPCTAPWDPQVPYTVSWVKLLEGGEERMETPQEDHLRGQHYHQKGQNGSFDAPNERPYSLKIRNTTSCNSGTYRCTLQDPDGQRNLSGKVILRVTGCPAQRKEETFKKYRAETSEQKLISEEDLSRGSDDDDKAEPRGP

Experiments:
Assay in all cases: glycan array binding signal (z-score within array); higher = stronger binding
Details in all cases: glycan notation: IUPAC condensed, linker removed
[1] = biological target: Neu5Gc(a2-3)Gal(b1-4)GlcNAc
Outline: (§1)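 Arrays were curated from the Consortium for Functional Glycomics database, 3228 in total, and kept only where the protein sequence was available. Binding is expressed as a within-array Z-score. This score was averaged across arrays of the same protein sequence at different concentrations or buffers and across linkers, and negative values can be read as non-binding.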

[2] = biological target: Neu5Gc(a2-6)Gal(b1-4)GlcNAc
Outline: as §1

[3] = biological target: Fuc(a1-2)Gal(b1-3)[Fuc(a1-4)]GlcNAc
Outline: as §1

Fuc(a1-2)GlcNAc = biological target: Fuc(a1-2)GlcNAc
Outline: as §1

[4] = biological target: Fuc(a1-2)[GalNAc(a1-3)]Gal(b1-3)GlcNAc
Outline: as §1

[5] = biological target: Gal(b1-3)GalNAc(b1-4)Gal(b1-4)Glc
Outline: as §1

[6] = biological target: Gal(b1-3)GlcNAc(b1-3)Gal(b1-4)Glc
Outline: as §1

[7] = biological target: Gal(b1-3)[Fuc(a1-4)]GlcNAc(b1-3)Gal(b1-4)[Fuc(a1-3)]GlcNAc
Outline: as §1

[8] = biological target: Gal(b1-4)GlcNAc(b1-3)Gal(b1-4)GlcNAc(b1-3)Gal(b1-4)GlcNAc
Outline: as §1

Gal3S6S(b1-4)GlcNAc6S = biological target: Gal3S6S(b1-4)GlcNAc6S
Outline: as §1

GalNAc(a1-3)GalNAc = biological target: GalNAc(a1-3)GalNAc
Outline: as §1

[9] = biological target: GlcNAc(b1-3)Gal(b1-4)GlcNAc
Outline: as §1

GlcNAc(b1-3)Man = biological target: GlcNAc(b1-3)Man
Outline: as §1

[10] = biological target: GlcNAc(b1-3)[GlcNAc(b1-6)]GalNAc
Outline: as §1

[11] = biological target: Man(a1-2)Man(a1-3)[Man(a1-2)Man(a1-6)]Man(a1-6)[Man(a1-2)Man(a1-2)Man(a1-3)]Man(b1-4)GlcNAc(b1-4)GlcNAc
Outline: as §1

[12] = biological target: Man(a1-2)Man(a1-6)[Man(a1-3)]Man(a1-6)[Man(a1-2)Man(a1-2)Man(a1-3)]Man
Outline: as §1

[13] = biological target: Man(a1-3)[Man(a1-6)]Man(a1-6)[Man(a1-2)Man(a1-3)]Man(b1-4)GlcNAc(b1-4)GlcNAc
Outline: as §1

[14] = biological target: Man(a1-3)[Man(a1-6)]Man(a1-6)[Man(a1-3)]Man(b1-4)GlcNAc(b1-4)GlcNAc
Outline: as §1

[15] = biological target: Neu5Ac(a2-3)Gal(b1-3)GalNAc(b1-3)Gal(a1-4)Gal(b1-4)Glc
Outline: as §1

[16] = biological target: Neu5Ac(a2-3)Gal(b1-3)GlcNAc6S
Outline: as §1

[17] = biological target: Neu5Ac(a2-3)Gal(b1-3)[Neu5Ac(a2-3)Gal(b1-4)]GlcNAc
Outline: as §1

[18] = biological target: Neu5Ac(a2-3)Gal(b1-4)[Fuc(a1-3)]GlcNAc(b1-3)Gal(b1-4)GlcNAc
Outline: as §1

[19] = biological target: Neu5Ac(a2-3)Gal(b1-4)[Fuc(a1-3)]GlcNAc(b1-3)Gal(b1-4)[Fuc(a1-3)]GlcNAc(b1-3)Gal(b1-4)[Fuc(a1-3)]GlcNAc
Outline: as §1

[20] = biological target: Neu5Ac(a2-3)Gal(b1-4)[Fuc(a1-3)]GlcNAc(b1-6)[Gal(b1-3)]GalNAc
Outline: as §1

[21] = biological target: Neu5Ac(a2-3)Gal6S(b1-4)[Fuc(a1-3)]GlcNAc
Outline: as §1

[22] = biological target: Neu5Ac(a2-3)GalNAc(b1-4)GlcNAc
Outline: as §1

[23] = biological target: Neu5Ac(a2-6)Gal(b1-4)GlcNAc(b1-3)Gal(b1-4)[Fuc(a1-3)]GlcNAc(b1-3)Gal(b1-4)[Fuc(a1-3)]GlcNAc
Outline: as §1

[24] = biological target: Neu5Ac(a2-8)Neu5Ac(a2-8)Neu5Ac(a2-3)Gal(b1-4)Glc
Outline: as §1

[25] = biological target: Neu5Ac(a2-8)Neu5Ac(a2-8)Neu5Ac(a2-3)[GalNAc(b1-4)]Gal(b1-4)Glc
Outline: as §1

Row | Binder | glycan array binding signal (z-score) [1] | glycan array binding signal (z-score) [2] | glycan array binding signal (z-score) [3] | glycan array binding signal (z-score) (Fuc(a1-2)GlcNAc) | glycan array binding signal (z-score) [4] | glycan array binding signal (z-score) [5] | glycan array binding signal (z-score) [6] | glycan array binding signal (z-score) [7] | glycan array binding signal (z-score) [8] | glycan array binding signal (z-score) (Gal3S6S(b1-4)GlcNAc6S) | glycan array binding signal (z-score) (GalNAc(a1-3)GalNAc) | glycan array binding signal (z-score) [9] | glycan array binding signal (z-score) (GlcNAc(b1-3)Man) | glycan array binding signal (z-score) [10] | glycan array binding signal (z-score) [11] | glycan array binding signal (z-score) [12] | glycan array binding signal (z-score) [13] | glycan array binding signal (z-score) [14] | glycan array binding signal (z-score) [15] | glycan array binding signal (z-score) [16] | glycan array binding signal (z-score) [17] | glycan array binding signal (z-score) [18] | glycan array binding signal (z-score) [19] | glycan array binding signal (z-score) [20] | glycan array binding signal (z-score) [21] | glycan array binding signal (z-score) [22] | glycan array binding signal (z-score) [23] | glycan array binding signal (z-score) [24] | glycan array binding signal (z-score) [25]
1 | B1 | -0.161 | -0.162 |  |  |  |  |  |  |  |  |  |  |  |  |  |  |  |  |  |  |  |  |  |  |  |  |  |  | 
2 | B2 |  |  | -0.388 | -0.045 | -0.222 | -0.09 | -0.32 | -0.243 | -0.142 | -0.129 | -0.329 | -0.162 | -0.188 | -0.453 | 2.96 | -0.272 | 11.7 | 0.723 | 0.647 | 8.93 | -0.458 | 0.381 | -0.243 | -0.12 | -0.131 | -0.291 | 0.014 | 3.7 | 2.88
